DT40 TDP1 no CPT – qHTS for Inhibitors of human tyrosyl-DNA phosphodiesterase 1 (TDP1): qHTS in cells in absence of CPT; DT40 Tdp1-/- hTDP1 cells, no CPT, ATP luminescence, 48 h; Potency, µM (titrated, usually from 46.2 µM), inactives show at the highest dose activity change, negative = growth inhibition, actives largely listed as inhibitors; 420,000 compounds, 15% hits; AID 686978, 2013; also: potency is read from the fitted curve at half-maximal effect; nearly all actives have a fitted effect of over 55% in size
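No-CPT arm: Tdp1-/-;hTDP1 DT40 cells (400/well) plus compounds, incubated ≥48 hr at 37 °C. Readout CellTiter-Glo luminescence.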
HT1080 IDH1KD tx – qHTS for induction of synthetic lethality in tumor cells producing 2HG: qHTS for the HT-1080-IDH1KD cell line | HT-1080 IDH1 knockdown viability, ATP luminescence, 48 h | Potency, µM (top dose mostly 46.1 µM), for inactives: at the top dose activity, negative = toxicity, most hits filed as cytotoxic | 360,000 compounds, 2% hits | AID 686971, 2013;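 also: potency is read from the fitted curve at half-maximal effect; 0% = DMSO wells and -100% = cell-free medium wells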
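Assay cells: HT-1080 with IDH1 knockdown, 750 per well, RPMI/5% FBS. Exposure: 48 h at 37 °C following 2 h pre-incubation. Read: CellTiter-Glo luminescence; fitted concentration-response, curve class assigned.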
DT40 TDP1 CPT – qHTS for Inhibitors of human tyrosyl-DNA phosphodiesterase 1 (TDP1): qHTS in cells in presence of CPT; chicken DT40 Tdp1-/-;hTDP1 cells + 20 nM CPT, ATP luminescence, 48 h; Potency, µM (titrated, usually from 46.2 µM), without a hit: at the top dose activity change, negative = growth inhibition, hits mostly inhibitors; 420,000 compounds, 12% hits; AID 686979, 2013; also: potency is read from the fitted curve at half-maximal effect; nearly all actives have a fitted effect of over 55% in size
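Chicken DT40 Tdp1-/- cells complemented with human TDP1, 400 cells/well, exposed to compounds plus 20 nM camptothecin for at least 48 h at 37 C; viability read as ATP content by CellTiter-Glo luminescence.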
IL-1B inflam inh – qHTS for Inhibitors of Inflammasome Signaling: IL-1-beta AlphaLISA Primary Screen | THP-1 LPS/ATP IL-1B secretion, AlphaLISA, 16 h; stronger effect = lower value | 360,000 compounds, 4.7% hits | activity change, % at 57.5 µM; in the data active = activity change below about -50%; inconclusive = mostly about -30% to -49%
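Secreted IL-1B measured by AlphaLISA bead assay after 16 h compound exposure of THP-1 cells; compounds (final up to 57.5 uM) added 1 h before LPS (250 ng/mL) and ATP (1.25 mM) stimulation; lower signal means less secretion.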
ELG1 DNA repair – qHTS screen for small molecules that inhibit ELG1-dependent DNA repair in human embryonic kidney (HEK293T) cells expressing luciferase-tagged ELG1; HEK293T ELG1-luciferase reporter, luminescence, 16 h; DNA damage induced by 5-fluorouridine; Potency, µM (highest dose often 46.1 µM), for inactives: top-dose activity change, negative = inhibition, most hits filed as inhibitors; 330,000 compounds, 2.3% hits; AID 504467, 2011; also: potency is read from the fitted curve at half-maximal effect; nearly all actives have a fitted effect of over 55% in size
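DMSO vehicle served as the neutral condition. Each well held 2,000 cells given 5-fluorouridine plus compound; after 16 hr at 37 °C/5% CO2, ONE-Glo was added and luciferase measured 30 min later.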
HT1080-NT tox – qHTS for induction of synthetic lethality in tumor cells producing 2HG: qHTS for the HT-1080-NT fibrosarcoma cell line; HT-1080-NT fibrosarcoma viability, CellTiter-Glo ATP luminescence, 48 h; Potency, µM (titrated, usually from 46.1 µM), for the others: top-dose activity, negative = less viability, most hits filed as cytotoxic; 360,000 compounds, 1.6% hits;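 also: NT is the 2HG producing partner of a matched IDH1 knockdown line; potency is read from the fitted curve at half-maximal effect; 0% = DMSO-treated cells and -100% = media-only wells without cells; nearly all actives have a fitted effect of over 55% in size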
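Compounds were tested in concentration-response format on HT-1080-NT cells for 48 hours at 37 degrees C. Cell viability came from CellTiter-Glo luminescence; curves were classified by r2, response magnitude and activity.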
Active calls of the source: *; ? = inconclusive; nt = no result shown; [ ] = remark or other dose. A selection: hits, their analogues and other compounds. The true share with any hit is near 19%. Unless noted, calls follow the shape of the dose curve; as a rule, active = well fitted curve in the direction sought with a large enough effect; inconclusive = small, poorly fitted or top-dose-only effect, or another doubt; inactive = no such curve, though single readings can be large; an effect the other way counts as inactive or inconclusive. Unless noted, % is scaled to controls: 0 for no effect and ±100 for the full control effect.

SMILES | DT40 TDP1 no CPT | HT1080 IDH1KD tx | DT40 TDP1 CPT | IL-1B inflam inh | ELG1 DNA repair | HT1080-NT tox
COc1ccc(NC(=O)c2cc(-c3cc(Cl)ccc3C)n[nH]2)cn1 | ? | ? | 23.1µM* | -15.7 | nt | -26.3%
CC(C)C(c1nnnn1Cc1ccc(F)cc1)N1CCN(Cc2ccc3c(c2)OCO3)CC1 (stereo unspecified) | ? | -15.5% | ? | ? | ? | -24.2%
CCOc1ccc(N=Cc2ccccc2O)cc1 | -31.4% | 10.1% | -19.4% | 6.9 | nt | -7.7%
Cc1cc(C)cc(NC(=O)CN2CCc3cc4c(cc3C2C)OCCCO4)c1 (stereo unspecified) | ? | -1.1% | ? | -11.6 | ? | -0.2%
CC1c2cc3c(cc2CCN1C(=O)c1cccc(F)c1)OCCCO3 (stereo unspecified) | ? | ? | 20.6µM* | -14.5 | -22.7% | ?
OC(c1ccc(F)c(F)c1)c1nc(-c2cccc(C(F)(F)F)c2)cs1 (stereo unspecified) | ? | ? | 16.4µM* | -27.4 | nt | ?
COCCCN(C(=O)c1ccccc1F)c1nc(-c2ccc(OC)cc2)cs1 | ? | -12.2% | ? | -17.3 | -20.0% | -9.2%
CCOc1ccc(C(=O)Nc2nnc(S(=O)(=O)Nc3ccccc3C)s2)cc1 | -21.0% | -9.9% | -12.1% | 18.1 | 14.3% | -2.8%
O=C(Nc1ccc(Oc2cccc(C(F)(F)F)c2)nc1)c1cccs1 | 16.4µM* | ? | 20.6µM* | -77.7* | ? | -18.8%
COc1ccc(C(C(=O)NCc2ccccc2)N(C(=O)c2snc(C(N)=O)c2N)C2CCCC2)cc1 (stereo unspecified) | -5.7% | -0.5% | 6.1% | -4.7 | 3.4% | -0.6%
C[C@H](CO)N1C[C@H](C)[C@@H](CN(C)S(=O)(=O)c2cn(C)cn2)Oc2c(NS(=O)(=O)c3cn(C)cn3)cccc2C1=O | -7.9% | 11.1% | 4.6% | 19.0 | 11.8% | 8.2%
O=S(=O)(NCCc1csc(-c2ccc(C(F)(F)F)cc2)n1)c1ccc2c(c1)OCCO2 | 14.6µM* | -2.5% | 18.4µM* | 23.9 | -11.5% | -4.1%
CC[C@@H](C)[C@@H](C(=O)N1CCN(C(=O)OC(C)(C)C)CC1)n1cc(CCCCNC(=O)OC(C)(C)C)nn1 | 13µM* | -1.9% | 13µM* | -22.4 | 20.6µM* | -2.0%
CN(c1ccccc1)C1CCCCC1NS(=O)(=O)c1ccc(Cl)cc1 (stereo unspecified) | 23.1µM* | ? | ? | 72.9 | -8.0% | -21.5%
CC(=O)Nc1cccc(Oc2ccc3c(c2)C(=O)NC3=O)c1 | 0.6% | 7.0% | -20.3% | 10.4 | ? | 4.8%
COc1ccccc1OCc1ccc(C(=O)N2CCCCC2)o1 | -0.3% | 8.3% | 2.1% | -2.7 | 29.4% | -0.3%
CN1CC(=O)N(CC(=O)Nc2ccc(OCc3ccccc3)cc2)C1=O | ? | -5.9% | 4.6% | -0.1 | ? | -3.6%
Cc1cc(C(=O)NC(C)C2CCCO2)c(C)o1 (stereo unspecified) | -1.7% | -0.2% | -1.4% | -5.4 | -1.9% | 16.0%
Cc1cc(C)cc(-n2c(O)c(C=NC3CCS(=O)(=O)C3)c3ccccc3c2=O)c1 (stereo unspecified) | ? | ? | 16.4µM* | -13.8 | -11.9% | -14.0%
COc1ccccc1-c1c(C(F)(F)F)oc2c(CN3CCCCC3C)c(O)ccc2c1=O (stereo unspecified) | -29.8% | nt | ? | nt | nt | nt
Cc1ccc(C)c(NC(=O)CCN2C(=O)c3ccccc3Sc3ncccc32)c1 | 18.4µM* | nt | ? | nt | nt | nt
CC1(C)CN(c2ccccc2)C(=O)[C@H]1CC(=O)Nc1ccccc1 | -13.3% | 10.1% | -28.4% | 1.1 | nt | 19.9%
Cc1ccc(C)c(S(=O)(=O)Nc2ccc(O)c3ccccc23)c1 | 14.6µM* | -7.3% | 13µM* | -11.7 | ? | -12.2%
COc1ccc(NC(=O)C2(C)Cc3c(-c4cccc(C(N)=O)c4)ccnc3O2)cn1 (stereo unspecified) | 2.31µM* | 4.61µM* | 3.66µM* | 28.7 | nt | ?
O=[N+]([O-])c1ccc(NCCCNS(=O)(=O)c2ccccc2)c(Cl)c1 | 16.4µM* | -18.1% | ? | -9.4 | -8.2% | -20.5%
SMILES | DT40 TDP1 no CPT | HT1080 IDH1KD tx | DT40 TDP1 CPT | IL-1B inflam inh | ELG1 DNA repair | HT1080-NT tox
O=C(O)c1cc2c(s1)-c1ccccc1OC2 | -21.5% | -1.3% | -22.5% | 9.9 | 2.2% | 1.7%
O=C(c1ccccc1NS(=O)(=O)c1ccc(Br)s1)N1CCCC1 | -1.1% | 8.8% | -8.6% | -11.0 | -17.2% | 1.5%
CCC(=O)Nc1cccc(C(=O)/C=C/c2cccs2)c1 | 20.6µM* | -10.3% | ? | -94.5* | -0.1% | -6.7%
C(=Nc1ccc2ccccc2n1)c1cccnc1 | -11.2% | nt | ? | nt | nt | nt
Cc1ncc2c(c1CNS(=O)(=O)N(C)C)CCN(C(=O)c1[nH]c3ccc(Cl)cc3c1C)C2 | ? | nt | -5.1%[9.04 µM] | nt | nt | nt
COc1cccc(NC(=O)CN(C)C(=O)Cc2c(C)nc3ccccc3c2C)c1 | ? | -0.6% | ? | 8.3 | ? | -3.0%
O=C(Nc1ccccc1C(=O)O)c1ccc(NC(=O)C2CC2)cc1 | -10.5% | -15.3% | ? | 5.6 | 25.1% | -5.7%
O=C(NC1CCCC1)c1cccc2c1C(=O)c1ccc(N3CCCCC3)cc1S2(=O)=O | ? | -6.8% | ? | 12.2 | -16.7% | 2.7%
CCN(CC)CCCNC(=O)c1cc(-c2ccc(Cl)c(Cl)c2)on1 | 23.1µM* | ? | 20.6µM* | -21.3 | ? | ?
COc1ccccc1-n1c(O)c(C=NCc2ccccn2)c2ccccc2c1=O | -22.5% | 3.7% | ? | -15.3 | ? | 1.2%
COc1ccc(N2CCN(S(=O)(=O)CCNC(=O)C3CC3)CC2)cc1 | -4.4% | 6.5% | -3.1% | -15.3 | -2.2% | 10.9%
Cc1sc2ncn(CC(=O)N3CCN(c4ccccc4)CC3)c(=O)c2c1S(=O)(=O)N1CCC(C)CC1 | 23.1µM* | nt | ? | nt | nt | nt
NC[C@H]1O[C@H](O[C@H]2[C@H](O)[C@@H](O[C@H]3O[C@H](CO)[C@@H](O)[C@H](N)[C@H]3O)[C@H](N)C[C@@H]2N)[C@H](N)[C@@H](O)[C@@H]1O | -24.3% | nt | ? | nt | nt | nt
CN(Cc1ccccc1)S(=O)(=O)c1ccc(NC(=S)NC(=O)C(C)(C)C)cc1 | 16.4µM* | 0.6% | 20.6µM* | -12.5 | ? | -2.4%

Source: PubChem BioAssay
